According to article PMC4336329 (PLoS ONE, 2015):
Among all 310,000 compounds or so, about 14,000 (4.5%) showed an effect of 50% or more. The effect is printed as a negative number. The sample holds strong results, similar compounds and a random draw of the others, so the mix is not that of the screen.

Target: human ether-à-go-go-related gene (hERG) potassium channel (human, UniProt Q12809)
Assay: primary screen, population patch clamp on CHO cells stably expressing hERG; higher = less effect of the substance
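Note: peak tail current of the secondary pulse compared with the same well before compound.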

human ether-à-go-go-related gene (hERG) potassium channel, sequence (Q12809 whole entry, looked up): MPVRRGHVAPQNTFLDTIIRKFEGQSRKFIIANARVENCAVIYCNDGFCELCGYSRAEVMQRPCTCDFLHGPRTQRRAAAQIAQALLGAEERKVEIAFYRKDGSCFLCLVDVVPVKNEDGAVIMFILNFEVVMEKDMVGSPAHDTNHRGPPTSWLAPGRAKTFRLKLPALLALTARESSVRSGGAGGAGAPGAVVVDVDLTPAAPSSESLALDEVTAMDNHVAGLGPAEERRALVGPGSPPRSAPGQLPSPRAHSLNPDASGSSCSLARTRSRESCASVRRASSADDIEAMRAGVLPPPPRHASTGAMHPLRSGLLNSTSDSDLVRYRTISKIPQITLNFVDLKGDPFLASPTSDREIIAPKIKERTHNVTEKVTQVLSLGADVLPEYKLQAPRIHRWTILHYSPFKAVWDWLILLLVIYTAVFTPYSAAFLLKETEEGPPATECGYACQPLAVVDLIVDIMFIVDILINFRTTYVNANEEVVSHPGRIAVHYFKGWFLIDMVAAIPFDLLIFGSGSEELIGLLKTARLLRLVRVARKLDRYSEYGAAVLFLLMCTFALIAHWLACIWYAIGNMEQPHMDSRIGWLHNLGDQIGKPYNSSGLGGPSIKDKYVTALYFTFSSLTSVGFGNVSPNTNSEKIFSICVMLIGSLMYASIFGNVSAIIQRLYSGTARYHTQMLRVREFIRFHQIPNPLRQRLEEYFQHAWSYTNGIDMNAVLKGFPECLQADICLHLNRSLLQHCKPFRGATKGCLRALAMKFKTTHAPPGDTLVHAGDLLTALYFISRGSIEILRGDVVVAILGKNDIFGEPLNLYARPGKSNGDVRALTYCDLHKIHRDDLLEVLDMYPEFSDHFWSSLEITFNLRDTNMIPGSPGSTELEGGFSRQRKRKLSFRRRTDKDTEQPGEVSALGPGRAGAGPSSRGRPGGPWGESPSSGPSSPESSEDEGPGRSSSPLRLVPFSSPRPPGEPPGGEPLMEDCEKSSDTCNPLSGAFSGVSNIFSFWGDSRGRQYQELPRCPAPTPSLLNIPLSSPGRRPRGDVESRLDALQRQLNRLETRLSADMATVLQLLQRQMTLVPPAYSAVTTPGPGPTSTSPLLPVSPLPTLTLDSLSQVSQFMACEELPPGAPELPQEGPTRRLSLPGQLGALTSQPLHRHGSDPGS

Compound	hERG current change (%, negative = inhibition) at 10uM
COc1ccc(NC(=O)OCC(C)C)cc1OC	15.9%
Cc1ccc(S(=O)(=O)N(CC(=O)NCC2CCCO2)Cc2cccc(C)c2)cc1 (stereo not drawn)	-60.5%
O=C(O)COc1ccccc1/C=N/NC(=O)CSc1nc2ccccc2s1	9.71%
COc1ccc(/C=N/OC(=O)Nc2ccccc2)cc1[N+](=O)[O-]	-58.4%
Cl.NC(=O)c1ccc(OCCC(O)N2CC=C(c3ccc(F)cc3)CC2)cc1 (stereo not drawn)	-71.2%
O=C(CC(Nc1ccccc1)C(=O)O)c1ccccc1 (stereo not drawn)	11.2%
COc1ccc(CNC(=O)C(c2ccncc2)N(C(=O)Cc2cccs2)c2ccc(C)cc2)cc1 (stereo not drawn)	-15.7%
Cc1oc(-c2ccc(-c3ccccc3)cc2)nc1CN1CCN(CC(=O)N(C)C)CC1	-53%
Cc1ccc(OCC(O)CN2CCN(c3ccccn3)CC2)c(C)c1.Cl (stereo not drawn)	-60.5%
COc1cccc(CC2(CO)CCCN(Cc3ccc(CN4CCCCC4)s3)C2)c1 (stereo not drawn)	-22.1%
Cc1cccc2sc(N(CCCN(C)C)C(=O)CCS(=O)(=O)c3ccccc3)nc12	-35%
CCOc1cc(CNCCc2cccc(F)c2)ccc1OC.O=C(O)C(=O)O	-43.8%
O=C(CN1CCN(C(c2ccccc2)c2ccccc2)CC1)N1N=CCC1c1ccccc1 (stereo not drawn)	-50.1%
CN(CC(=O)Nc1ccc(F)c(F)c1F)C(=O)C1CCCC1	1.05%
COC(=O)c1ccc(Cl)c(NC(=O)CN(c2ccc3c(c2)OCO3)S(C)(=O)=O)c1	7.68%
O=C(CN(c1ccccc1)S(=O)(=O)c1ccccc1)Nc1ccc(F)cc1	22.6%
O=C1c2cccc3cccc(c23)C(=O)N1CCN1CCN(CC(O)COc2ccccc2)CC1 (stereo not drawn)	-60%
CCN(C(=O)C1CCCN(c2ncnc3c2nc2n3CCCCC2)C1)c1cccc(Cl)c1 (stereo not drawn)	-62.5%
Cc1ccccc1S(=O)(=O)Nc1nc2ccccc2nc1N1CCOCC1	7.22%
Nc1c2c(nc3sc4c(c13)CCCC4)CCCCC2	-6.3%
COc1ccccc1CN1CC(C(=O)N2CCN(c3ccc(F)cc3)CC2)CC1=O (stereo not drawn)	-43%
O=C(NCC(=O)N(c1cccnc1)C(C(=O)NC1CCCC1)c1ccccc1F)c1ccco1 (stereo not drawn)	-0.301%
Cc1cccc(N=C2NC(=O)/C(=C/c3cccs3)S2)c1	11.9%
CCOC(=O)CC(NC(=O)c1cc2cc(Cl)cc(Cl)c2oc1=O)c1cccc([N+](=O)[O-])c1 (stereo not drawn)	-66.8%

Compound	hERG current change (%, negative = inhibition) at 10uM
O=C(Nc1ccc(C(=O)N2CCN(c3ccc(F)cc3)CC2)cc1)C1=CSCCO1	-38.1%
OCCCc1nc2ccccc2n1CCCCOc1ccccc1	-57.2%
O=C(COC(=O)c1ccc(Cl)c(S(=O)(=O)N2CCOCC2)c1)NCc1ccco1	-17%
O=C(NCCCN1CCOCC1)c1cccc(S(=O)(=O)Nc2ccc(F)cc2)c1	-23.3%
Oc1c(Br)cc(Br)cc1C=Nc1ccc2c(c1)OCCO2	14.9%
O=C(O)C(CCCCN1C(=O)C2C3C=CC(C3)C2C1=O)N1C(=O)C2C3C=CC(C3)C2C1=O (stereo not drawn)	2.41%
CCN(CC)C(=O)Cn1cc(C(=O)C(=O)N2CCN(c3ccc([N+](=O)[O-])cc3)CC2)c2ccccc21	-65.8%
C/C(=N/NC(=O)CNS(=O)(=O)c1ccc(C)cc1)c1cccc([N+](=O)[O-])c1	14.5%
Cc1cc2oc(=O)cc(CN3CCN(Cc4ccc5c(c4)OCO5)CC3)c2cc1C	-17.2%
CC(=O)Nc1cccc(NC(=O)CSc2nnc3ccc(-c4ccncc4)nn23)c1	-17.8%
COc1ccccc1C(=O)NCC(=O)OCC(=O)c1cccc2ccccc12	4.06%
CC(=O)N(CCC(Cc1ccccc1)c1ccc2c(c1)OCO2)Cc1ccccc1F (stereo not drawn)	7.53%
Cc1cnc(C(=O)Nc2ccc(N3CCN(C(=O)OC(C)(C)C)CC3)cc2)cn1	14.1%
COc1ccccc1C(=O)NCCC(=O)OCC(=O)Nc1ccc(S(N)(=O)=O)cc1	-2.51%
CCN(CC)CCCNC(=O)c1ccc(OCC(=O)Nc2ccccc2C(F)(F)F)c(OC)c1	-70.5%
Nc1nonc1-n1nnc(C(=O)N/N=C/c2cccc(Cl)c2)c1CSc1ccc(Cl)cc1	23.9%
Cc1ccccc1S(=O)(=O)Cc1ccc(C(=O)NCCc2ccccc2)o1	-30.6%
CCn1cc(CN2CCc3c([nH]c4ccccc34)C2c2cccc(O)c2)c(C)n1 (stereo not drawn)	-18.8%
COC(=O)C(O)(c1ccc(NC(=O)c2ccco2)c(OC)c1)C(F)(F)F (stereo not drawn)	-6.24%
COc1ccc(N2CCN(C(=O)CNC(=O)Cc3ccccc3)CC2)cc1	-13.3%
COc1ccc(OC)c(/C=N/NC(=O)c2cnccn2)c1	1.45%
COCC(C)n1c(COc2ccccc2F)nnc1SCC(=O)c1c(N)n(C)c(=O)n(C)c1=O (stereo not drawn)	16.4%
CC12CCC(C(=O)n3c1nc1ccccc13)C2(C)C (stereo not drawn)	-3.14%
Cc1nc([N+](=O)[O-])cn1Cc1cccc2ccccc12	10.2%

Compound	hERG current change (%, negative = inhibition) at 10uM
COc1cccc(CN2CCCC(C(=O)N3CCCCC3)C2)c1OC.O=C(O)C(=O)O (stereo not drawn)	-26.3%
O=C(CCNC(=O)c1ccc([N+](=O)[O-])cc1)Nc1cccc(S(=O)(=O)N2CCCCCC2)c1	-75.1%
COc1ccccc1CCNC(=O)CN1C(=O)c2ccccc2S1(=O)=O	2.11%
C=CCn1c(C)cc(-c2csc(NC(=O)CCc3nc4ccccc4c(=O)[nH]3)n2)c1C	-23.8%
O=C1c2ccccc2-c2c1cccc2C(=O)N1CCCCC1	-22.3%
Cc1ccc(F)cc1CNC(=O)c1cc(COc2ccc3ncccc3c2)on1	5.04%
COc1ccccc1N1CCN(CCCCOc2cccc3ccccc23)CC1.Cl	-32.8%
Cc1ncc(CN2CCC(n3nccc3NC(=O)c3ccccc3)CC2)s1	-19%
CC(C)NC(=O)Cn1nnc(-c2ccc(Cl)cc2)n1	4.9%
Cc1ccc(NC(=O)CNCC(c2ccccc2)N(C)C)cc1F.O=C(O)C(=O)O (stereo not drawn)	-38.1%
CCCOc1ccc(N2C(=O)CC(NCC(=O)OCC)C2=O)cc1 (stereo not drawn)	8.44%
O=C(COc1ccc(Cl)cc1)N1CCCCCCC1	-12.2%
CCc1ccccc1NC(=O)c1ccc(NS(C)(=O)=O)cc1	-42.1%
O=S(=O)(NN=C1CCCCCCC1)c1ccc(Br)cc1	4.3%
O=C(NCC1CC1)C1CCCN(S(=O)(=O)c2ccc(-n3cnnn3)cc2)C1 (stereo not drawn)	-63.7%
O=C(c1ccc(O)cc1)c1ccc(C(=O)O)c(C(=O)O)c1	23.2%
COc1ccccc1NC(=O)c1ccc(Cl)c(S(=O)(=O)NCc2ccco2)c1	-37.7%
Cc1cccc(NC(=O)NCCN2CCN(c3ccccc3)CC2)c1C	-9.69%
O=C(O)c1ccc(Cl)c(S(=O)(=O)N2CCCCCC2)c1	-8.34%
CCCCN(C)C(=O)c1nc2ccccn2c1CNCCCn1nnc2ccccc21	-38%
O=c1c2cc(NC(=S)NC3CCCCC3)ccc2nc2n1CCCCC2	-70.2%
CCOC(=O)N1CCN(C(=O)C2CCN(S(=O)(=O)c3ccc(Br)s3)CC2)CC1	-35.2%
O=C(NC(=S)Nc1ccc(Br)cn1)c1cncc(Br)c1	11.3%
COCCCNC(=O)Cn1nnc(-c2ccc(NC(=O)c3ccccc3OC)cc2)n1	6.89%

Compound	hERG current change (%, negative = inhibition) at 10uM
O=C(NCc1ccco1)C(=O)NCC(c1ccco1)N1CCOCC1 (stereo not drawn)	13%
O=C(CSc1nnc(-c2cccnc2)o1)Nc1cccc(F)c1	-1.97%
CCn1c(=O)c(=O)[nH]c2cc(C(=O)NC(C)c3ccc(S(N)(=O)=O)cc3)ccc21 (stereo not drawn)	3.47%
CCCCn1nc(C(=O)NCc2ccccc2CN2CCCC2)c2ccccc2c1=O	-64.6%
c1ccc(Nc2nc(N3CCOCC3)nc(N3CCOCC3)n2)cc1	-7.35%
CC(=O)O/N=C(/c1nonc1N)N1CCN(c2ccc([N+](=O)[O-])cc2Cl)CC1	-33.9%
CCOc1ccccc1C(=O)NCC(=O)Nc1ncccc1C	14%
CC(=O)c1cccc(CN2CCN(Cc3ccccc3)C(CCO)C2)c1 (stereo not drawn)	-1.84%
CCCOC(=O)c1[nH]c2c(c1C)C(=O)CC(c1ccc(OC)c(OC)c1)C2 (stereo not drawn)	-4.07%
O=C(C1CCC(=O)N1Cc1ccccc1Cl)N1CCC2(CC1)OCCO2 (stereo not drawn)	-29.7%
O=C(COc1ccc(F)cc1)Nc1nnc(-c2ccncc2)s1	-6.52%
COc1ccc(C(=O)Nc2ncc(C)s2)cc1S(=O)(=O)N1CCCC1	17.5%
COc1ccc2c(COC(=O)CNS(=O)(=O)c3ccc(C)c(C)c3)cc(=O)oc2c1	-57.7%
CC(=O)N1N=C(c2ccc(C)cc2)CC1c1ccc2c(c1)OCO2 (stereo not drawn)	-30.1%
Cn1c(NC(=O)C2c3ccccc3Oc3ccccc32)cc(=O)n(C)c1=O	-3.72%
CCn1c2ccccc2c2cc(/C=N/n3c(C)nnc3C)ccc21	-25%
CC(C)(C)C(=O)Nc1ccccc1C(=O)Nc1ccccn1	3.65%
COc1cc(NC(=O)CN(C)S(=O)(=O)c2ccc(C)cc2)cc(OC)c1	-19.9%
Cc1cc2cc(C#N)c(SCC(=O)Nc3nonc3C)nc2cc1C	-0.0959%
O=C(NCc1ccc(F)cc1)c1cccc2c1C(=O)N(Cc1cccnc1)C2	-61.8%
COCC(C)OC(=O)c1c(N)n(Cc2ccco2)c2nc3ccccc3nc12 (stereo not drawn)	-55.7%
